Bioassay records deposited in PubChem BioAssay by National Center for Advancing Translational Sciences (NCATS).
CHX counter: Cycloheximide Counterscreen for Small Molecule Inhibitors of Shiga Toxin | hit rate 12% among 300,000 | AID 2314, 2010 | cell reporter, cycloheximide protein synthesis inhibition counterscreen | max response, %; in the data active = max response mostly above about 13%, no sharp cut-off; inactive = mostly below about 14%; also: read at 38.3 µM for the half of the compounds with a filed dose
Pf growth 48h: Primary qHTS for delayed death inhibitors of the malarial parasite plastid, 48 hour incubation; P. falciparum luciferase growth in erythrocytes, 48 h; Potency, µM (highest dose often 28.7 µM), actives largely listed as inhibitors; hit rate 5.9% among 310,000; AID 504832, 2011
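In quantitative HTS format, infected erythrocytes bearing luciferase-reporter parasites were treated for a single generation at 37 C. Luminescence after adding detection reagent served as the growth measure.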
NS1 inh: qHTS Assay for Inhibitors of Influenza NS1 Protein Function; Potency, µM (top dose mostly 46.1 µM); hit rate 0.4% among 270,000; AID 2326, 2010; calls by dose curve; also: actives are rising curves; nearly all actives have a fitted effect of over 50% in size
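Recovery from NS1-induced slow growth read by OD600 in budding yeast switched to galactose assay medium (pH 6.0, -URA) at 1:100 dilution. Compound 23 nl per well; the matching strain lacking NS1 serves as control.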
Pf growth 96h: Primary qHTS for delayed death inhibitors of the malarial parasite plastid, 96 hour incubation. P. falciparum luciferase reporter growth, 96 h. Potency, µM (titrated, usually from 28.7 µM), hits mostly inhibitors. hit rate 6.9% among 320,000. AID 504834, 2011
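Cell-based qHTS: luciferase-tagged P. falciparum in erythrocytes (2% hematocrit, 0.05% parasitemia final) incubated with compounds for 96 hours, 37 C, 5% CO2; luciferase detection reagent then added and luminescence measured.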
Shiga toxin inh: A qHTS for Small Molecule Inhibitors of Shiga Toxin. Vero cells, Shiga toxin protein synthesis inhibition reporter. inhibition, % at 38.7 µM. hit rate 9.2% among 290,000. AID 2315, 2010; in the data active = inhibition mostly above about 28%, no sharp cut-off; inactive = mostly below about 43%
A number is an active result; n = inactive; u = inconclusive; x = no result shown; + = active, no number; [ ] = remark or other dose. This is a sample that favours compounds with a hit; in the whole collection about 21% have one here. Unless noted, calls follow the shape of the dose curve; as a rule, active = well fitted inhibition curve with a large enough effect; inconclusive = small, poorly fitted or top-dose-only effect, or another doubt; inactive = no such curve, though single readings can be large or run the other way.

SMILES	CHX counter	Pf growth 48h	NS1 inh	Pf growth 96h	Shiga toxin inh
N#C/C(=C/C=C/c1ccccc1)C(=O)Nc1ccccc1	n	3.3µM	n	u	n
COc1ccc(/C=N/NC(=O)c2nn(-c3ccc(Cl)cc3)c(=O)c3c(N)scc23)cc1	n	x	n	8.3µM	n
CCOc1ccc(CN(C)C(=O)c2cc3ccccc3o2)cc1OC	n	n	n	u	n
CCO[C@@H]1OC(C(=O)N2CCN(Cc3ccc4c(c3)OCO4)CC2)=C[C@H](c2ccc3c(c2)OCO3)[C@H]1CCCO	n	u	n	3.3µM	n
C=CCC(=O)NC1CC(C)(C)Cc2c1cnn2-c1ccccc1C (centres undefined)	n	u	n	n	n
O=[N+]([O-])/C(C(Cl)=C(Cl)Cl)=C1\Nc2ccccc2O1	17	n	n	n	71
CN(C)c1ccc(NC(=O)c2cccc(C(=O)Nc3ccc(N(C)C)cc3)n2)cc1	49	u	n	8.3µM	+
CCOC(=O)c1cc(NC(=O)Nc2ccccc2Cl)c(C)nc1C	n	n	n	n	n
CCNc1nc(N)c(C(=O)c2ccc(Cl)s2)s1	44	n	n	u	130
Cc1cc(NC(=O)Nc2ccc(C)c(C)c2)no1	43	n	n	n[5.75 µM]	97
CCOC(=O)c1ccc(NC(=O)CCc2ccc(CC)o2)cc1	n	u	n	u	n
N#CCCN(Cc1cccs1)C(=O)c1ccc(Cl)cc1	n	n	n	n	n
C=CCn1nc([N+](=O)[O-])nc1Sc1cccc2cccnc12	n	n	n	n	n
Cc1ccsc1C(=O)OCC(=O)N(C)c1c(N)n(Cc2ccccc2)c(=O)[nH]c1=O	x	n	x	n	x
Cc1n[nH]c(C)c1S(=O)(=O)N1CCN(S(=O)(=O)c2cccc(F)c2)CC1	x	n	x	n	x
O=C(Nc1ccncc1)C1CCN(S(=O)(=O)c2cccs2)CC1	n	n	n	u	n
COc1ccc(/C=C/C(=O)NCCc2c[nH]c3ccccc23)cc1OC	n	8.28µM	n	14.7µM	n
O=C(O)/C(CC(=O)c1ccc(Cl)cc1)=N/Nc1ccc([N+](=O)[O-])cc1[N+](=O)[O-]	n	n	n	u	n
CN(C)CCCNc1c2ccccc2nc2ccccc12	n	1.04µM	n	n	n
N#Cc1ccc(C[C@H](C(=O)O)N2C(=O)c3ccc(C(=O)O)cc3C2=O)cc1	n	n	x	n	n
c1ccc2nc(-c3nc4ccccc4[nH]3)ccc2c1	14.3	n	n	x	n
CC(C)(C)OC(=O)N1CCC(c2c(C(=O)NCC3CCN(C4CCCC4)C3)cnn2-c2ccc(F)cc2)CC1 (centres undefined)	n	2.6µM	n	n	n
O=S(=O)(c1cnc[nH]1)N1CCc2ccccc21	n	n	n	8.28µM	n
Clc1ccc(-c2nnc(COc3ncnc4ccccc34)o2)cc1	33.6	n	x	n	55.1
Nc1c(C(=O)NCc2ccccc2)sc2nc(N3CCOCC3)c3c(c12)CCCC3	n	u	n	12µM	n
SMILES	CHX counter	Pf growth 48h	NS1 inh	Pf growth 96h	Shiga toxin inh
COc1cc(/C=C\C(=O)Nc2cc(=O)n(C)c(=O)n2C)cc(OC)c1OC	n	5.2µM	x	u	n
CCCc1nc2ccc([N+](=O)[O-])cc2[nH]1	n	n	n	10µM	n
FC(F)(F)c1cccc(NC(=S)N2CCCCCC2)c1	n	n	x	u	n
CCOC(=O)C1(Cc2cccc(OC)c2)CCCN(Cc2nccn2CC)C1 (centres undefined)	n	u	n	12µM	n
O=S(=O)(N1CCOCC1)N1CCOCC1	n	n	n	n	n
Cc1ccc(NC(=O)Nc2ccc3c(c2)nc(C)n3C)cc1	33	n	n	u	54
COC(=O)c1ccc(/C=N/NC(=O)CC(=O)NCc2cccnc2)cc1	n	n	x	n	n
O=c1cccccc1NN=C1CCCCC1	35	u	n	n	80
Cc1ccc(S(=O)(=O)N(C)C)cc1NC(=O)c1ccncc1	n	n[5.75 µM]	x	n[5.75 µM]	n
Oc1ccccc1-c1nc(NCc2ccco2)c2ccccc2n1	25.3	n	n	u	35.7
O=C(Nc1ccc(C(F)(F)F)cc1)c1ccccc1	x	n	x	n	x
COc1cccc(-n2ccn(CC(=O)NCCc3ccccc3)c(=O)c2=O)c1	n	n	n	u	n
OCCNc1ncnc2c1sc1nc(N3CCOCC3)c3c(c12)CCC3	n	u	x	n	n
O=C(COC(=O)c1ccc[nH]c1=O)NCCc1ccc(F)cc1	n	n	x	n	n
CCSC1=N/C(=C\c2ccccc2)C(=O)N1c1ccc(OC)cc1	n	u	x	u	n
CC1(C)CC(=O)CC(=O)/C1=N\Nc1c(Cl)cc(Cl)cc1Cl	n	n	n	n	n
C=CCn1c(SCC(=O)Nc2ccccc2F)nc2ccccc2c1=O	n	n	n	n	n
CCN(CC(=O)Nc1ccc(OC)cc1)CC(=O)Nc1cccc(C#N)c1	n	x	n	n	n
O=S(=O)(CC(CN1CCCCC1)N1CCCCC1)c1ccc2ccccc2c1 (centres undefined)	n	n	x	n	n
CCOc1cccc(/C=C2\NC(=S)N(c3ccccc3)C2=O)c1O	42	n	n	n	55
COc1ccc(Cn2c(O)c(C=Nc3ccccc3)c3ccccc3c2=O)cc1	n	u	n	u	n
COc1ccc(NC(=O)c2cccc(S(=O)(=O)N3CCCCC3)c2)c(OC)c1	n	n	n	2.94µM	n
COc1cccc(CN(C)C(=O)/C=C/c2ccc(S(=O)(=O)N3CCCCCC3)cc2)c1	n	12µM	u	12µM	n
Cn1nc(C(F)(F)F)c(CNC(=O)C(C)(C)CCl)c1N1CCOCC1	n	n	n	u	n
C=CCNc1oc(-c2cccs2)nc1C#N	18.8	n	n	x	51.4
SMILES	CHX counter	Pf growth 48h	NS1 inh	Pf growth 96h	Shiga toxin inh
O=C(NCc1ccco1)c1sc2ccccc2c1Cl	25	n	n	3.3µM	84
CCOC(=O)/C(=C/c1cn(C)c2ccccc12)NC(=O)c1ccccc1	n	n	n	u	n
CC(C)(C)C(C(Oc1ccc(Cl)cc1)n1cncn1)n1nnnc1C(c1cccc(Cl)c1)N1CCCCC1 (centres undefined)	n	1.9µM	n	2.1µM	n
CCOc1ccc2nc(SCC(=O)N3c4ccccc4Sc4ccccc43)sc2c1	n	n	n	n	n
CCOC(=O)c1sc(NC(=O)CNCc2cccnc2)c(C(=O)OCC)c1C	n	u	x	u	n
CCCNC(=O)c1oc2ccc3c(c2c1C)C(=O)CC(C)(C)O3	44	n	n	x	50
Fc1ccc(CSc2nnc(-c3cccnc3)o2)cc1	17	n	n	n	n
